Over roughly 81,000 sequences, “one-hybrid fitness for binding parS DNA” has its median near -0.17; the highest 2% begin near 0.51. The sample holds the highest values, similar sequences and a random draw of the others, so the mix is not that of the screen.
B1: Caulobacter ParB omega fusion; a variant is named by its letters at X, in order, B8GW30 (parent)
chain: MESVVVGEPGMSEGRRGLGRGLSALLGEVDAAPAQAPGEQLGGSREAPIEILQRNPDQPRRTFREEDLEDLSNSIREKGVLQPILVRPSPDTAGEYQIVAGERAWRAAQRAGLKTVPIMVRELDDLAVLEIGIIENVQRADLNVLEEALSYKVLMEKFERTQENIAQTIGKSXSHVANXMRLLXLPDEVQSYLVSGELTAXHARAIAAAADPVALAKQIIEGGLSVRETEALARKAPNLSAGKSKGGRPPRVKDTDTQALESDLSSVLGLDVSIDHRGSTGTLTITYATLEQLDDLCNRLTRGI

Variants of: B1
Test: one-hybrid fitness for binding parS DNA (scaled: cognate 1, non-cognate 0); higher = stronger binding
Conditions: with parS DNA site
Procedure, shortened: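 Bacterial one-hybrid selection in E. coli USO rpoZ- hisB- pyrF- with a HIS3 reporter carrying the site 19 bp from the promoter, screening Caulobacter ParB libraries with four specificity codons randomised (NNS). Cells grew 48 hours at 37°C on M9-minus-histidine plus 0.1 mM IPTG and 5 mM 3-AT. Plasmids before and after selection were Illumina-sequenced, three replicate libraries pooled, and variants under 10 reads dropped. Fitness is the log change in variant-to-wild-type read ratio, rescaled to cognate 1, non-cognate 0.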

Variant	one-hybrid fitness for binding parS DNA
FGNS	≤ 0.2
ACYG	≤ 0.2
CHPN	≤ 0.2
SMHF	≤ 0.2
RWKD	≤ 0.2
RWVK	≤ 0.2
RWVR	≤ 0.2
RWVG	0.584
RWKN	0.421
RWKG	0.901
DTHI	≤ 0.2
EYGF	≤ 0.2
AERY	≤ 0.2
KENP	≤ 0.2
FRDG	≤ 0.2
HAQD	≤ 0.2
RGTC	0.695
RGTR	≤ 0.2
RGTP	≤ 0.2
RGTF	≤ 0.2
RGTH	≤ 0.2
RGTS	0.863
RGTN	0.25
RGTK	≤ 0.2
RGTT	0.624
RGTD	≤ 0.2

Variant	one-hybrid fitness for binding parS DNA
RGTM	≤ 0.2
RGTG	0.78
TYYF	≤ 0.2
PKPC	≤ 0.2
QSEI	≤ 0.2
CPAM	≤ 0.2
QILY	≤ 0.2
QADE	≤ 0.2
CSLA	≤ 0.2
RAKC	0.91
RAVP	≤ 0.2
RAKM	0.448
RAKR	≤ 0.2
RAVN	0.388
RAVC	0.851
CAPG	≤ 0.2
TVAL	≤ 0.2
SDKW	≤ 0.2
FVSL	≤ 0.2
KQRR	≤ 0.2
IVGT	≤ 0.2
LIKM	≤ 0.2
INCG	≤ 0.2
RTVQ	≤ 0.2
RTKT	0.74
RTVT	0.879

Variant	one-hybrid fitness for binding parS DNA
RTKP	≤ 0.2
RTKQ	≤ 0.2
RTVK	≤ 0.2
SPTS	≤ 0.2
AAYI	≤ 0.2
AFVR	≤ 0.2
SQAR	≤ 0.2
QSAW	≤ 0.2
NFVC	≤ 0.2
NFKC	≤ 0.2
DFKC	≤ 0.2
RFKC	0.991
DFVC	≤ 0.2
RFVC	0.753
ARWW	0.23
ICDS	≤ 0.2
HSSC	≤ 0.2
IVSG	0.263
STPM	≤ 0.2
SILY	≤ 0.2
RTFM	0.334
RTAR	≤ 0.2
RTFQ	0.26
RTAT	0.918
RTFT	0.911
RTAQ	≤ 0.2

Variant	one-hybrid fitness for binding parS DNA
EICA	≤ 0.2
RNHW	≤ 0.2
GQRT	≤ 0.2
LGMH	≤ 0.2
QVAS	≤ 0.2
RMAA	0.59
RGFA	0.215
RMFA	0.61
RNAA	0.456
REAA	≤ 0.2
NNVS	≤ 0.2
HPRW	≤ 0.2
RKGE	≤ 0.2
RIRS	0.874
RIWD	≤ 0.2
RILP	≤ 0.2
RIRP	≤ 0.2
RILS	1.04
RIHD	≤ 0.2
RIHN	0.463
RIHS	0.97
RILH	≤ 0.2
RIWP	0.223
RIRD	≤ 0.2
RIWS	1.05
YILC	≤ 0.2

Variant	one-hybrid fitness for binding parS DNA
NTNE	≤ 0.2
HGYW	≤ 0.2
PCLT	≤ 0.2
RIYN	0.476
RIYH	≤ 0.2
RIYS	1.07
VRVS	≤ 0.2
VYCV	≤ 0.2
VANG	≤ 0.2
RVVP	≤ 0.2
RVVT	0.795
RVVH	≤ 0.2
RVKT	0.761
RVKD	≤ 0.2
RVKN	0.46
SDSY	≤ 0.2
RRMV	≤ 0.2
RLHQ	≤ 0.2
RSHQ	≤ 0.2
REHG	0.236
RLHG	1.01
RPHG	≤ 0.2
RLHM	0.321
RSHG	1
RIHF	≤ 0.2
RCHG	0.994

Variant	one-hybrid fitness for binding parS DNA
RIHG	1.02
RIHY	0.461
RDHG	≤ 0.2
CRRT	≤ 0.2
TFGN	≤ 0.2
FDPG	≤ 0.2
QNIS	≤ 0.2
FWAR	≤ 0.2
TTPY	≤ 0.2
NYDR	≤ 0.2
DKHC	≤ 0.2
YHHS	≤ 0.2
RHQT	0.853
RHCT	0.766
RHGM	0.232
RHGT	0.832
RHSF	≤ 0.2
RHST	0.854
RHSY	0.41
RHQK	≤ 0.2
RHGF	≤ 0.2
RHQF	≤ 0.2
RHCN	0.381
RHCD	≤ 0.2
WKSA	≤ 0.2
NGKG	≤ 0.2

Variant	one-hybrid fitness for binding parS DNA
MLAT	≤ 0.2
AQPR	≤ 0.2
VSSM	≤ 0.2
GPRN	≤ 0.2
MTAN	≤ 0.2
FTMR	≤ 0.2
TSLA	≤ 0.2
VLVS	≤ 0.2
TYKP	≤ 0.2
SNHT	≤ 0.2
RHYK	≤ 0.2
RHRY	0.473
RHWR	≤ 0.2
RHWK	≤ 0.2
RHYT	0.806
RHWT	0.692
RHYN	0.448
RHRM	0.277
RHRT	0.788
ITCG	≤ 0.2
LTNS	≤ 0.2
TGVT	≤ 0.2
VSLW	≤ 0.2
SSDD	≤ 0.2
RLIF	≤ 0.2
RLIC	0.938

Variant	one-hybrid fitness for binding parS DNA
RLPF	≤ 0.2
RLIQ	≤ 0.2
RLPC	0.681
RLPR	≤ 0.2
SDVC	≤ 0.2
QSHD	≤ 0.2
RMNA	0.606
RMDA	0.572
SISG	≤ 0.2
RVGP	≤ 0.2
RVHN	0.425
RVQD	≤ 0.2
RVSS	0.975
RVGH	≤ 0.2
RVHS	0.972
RVQS	0.989
RVQH	0.223
RVGS	0.954
RVSP	≤ 0.2
RVSN	0.426
RVHH	0.235
